The values below come from PubChem BioAssay.

Active and inactive are the calls of the source. Unless noted, no rule for the calls is given here.

Experiment [1] is described as follows: liver-stage malaria parasite load reduction – cell-based, known kinase inhibitor set, luminescence, hepatoma host viability (AID 624392).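 Also: infected cells incubated roughly two days before readout.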 Particulars: Plasmodium liver stage in hepatoma cells, luciferase luminescence, concentration not given here; liver cell % of control: measured here: host liver cell viability; parasite % of control: stronger effect = lower value.
Experiment [2] can be described thus: altered dexamethasone sensitivity, NF-kB reporter, cell-based, luciferase, IL-1B stimulus (AID 624486).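 As to percent of negative control (+Dex): 100% = mean signal of vehicle control wells on the plate.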 Particulars: IL-1B + dexamethasone, luminescence; percent of negative control (+Dex): actives lie on both sides, concentration not given here; z-score: measured here: IL-1B alone, no Dex.
The nature of experiment [3]: C. elegans survival during P. aeruginosa infection – whole organism (AID 651566).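 Also: tested at 14 µM; sign flipped so higher z means a lower ratio.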 Conditions: C. elegans killed by P. aeruginosa, survival ratio.
Experiment [4] in a line: pro-inflammatory signaling induction in mouse macrophages – cell-based, murine, luminescence (AID 652131). Conditions: murine macrophage pro-inflammatory reporter, stronger effect = higher value.
In experiment [5] the target is Cellular tumor antigen p53 (Homo sapiens) (UniProt P04637). The experiment is described as follows: GFP-p53 level modulators in HPV16+ cells – imaging, known kinase inhibitor set, EGFP/DsRed ratio (AID 1053116).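 Also: cells exposed to compounds for 24 h at 37 °C before reading.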 Particulars: GFP-p53 stability, stronger effect = higher value; EGFP object count: measured here: GFP-p53 positive objects count.
Cellular tumor antigen p53 (Homo sapiens), sequence (P04637 whole entry, looked up): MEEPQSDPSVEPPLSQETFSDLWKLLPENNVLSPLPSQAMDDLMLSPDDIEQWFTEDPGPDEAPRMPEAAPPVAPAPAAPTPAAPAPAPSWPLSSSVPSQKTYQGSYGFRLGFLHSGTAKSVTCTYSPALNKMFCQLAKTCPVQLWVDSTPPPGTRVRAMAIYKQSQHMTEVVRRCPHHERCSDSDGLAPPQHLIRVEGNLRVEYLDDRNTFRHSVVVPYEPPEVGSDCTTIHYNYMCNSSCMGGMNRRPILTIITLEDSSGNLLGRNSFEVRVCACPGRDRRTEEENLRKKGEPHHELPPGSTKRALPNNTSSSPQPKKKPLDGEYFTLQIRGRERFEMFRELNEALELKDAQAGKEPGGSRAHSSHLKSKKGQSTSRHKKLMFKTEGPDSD
Experiment [6] can be described thus: inducers of IRF3 signaling, differentiated THP-1 – cell-based, PMA-stimulated THP-1, luminescence (AID 1053176). Conditions: PMA-differentiated THP-1, IRF3 reporter luminescence; stronger effect = higher value.
Experiment [7] can be described thus: MELAS cybrid and Rieske KO viability enhancers – cell-based, MELAS cybrids, Rieske KO mouse fibroblasts, CellTiter-Glo, primary screen (AID 1508586;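 active = mean z-score across replicates of 1.96 or higher in either the MELAS or the Rieske mutant cell line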;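 also: z relative to plate mean and SD of compound and empty wells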). Particulars: low glucose. (ATP-based viability assays read luminescence as a measure of living cells.)
Where [8] appears, read: MELAS cybrid survival, CellTiter-Glo 48 h, stronger effect = higher value.
The mark [9] stands for this setting: Rieske KO mouse fibroblast survival, CellTiter-Glo 72 h.

Turning to `Cc1ccc2c(-c3ccnc(Nc4ccc5c(c4)OCCO5)n3)c(-c3ccc(C(F)(F)F)cc3)nn2n1`, the liver cell % of control in experiment [1] is 142%. Further, the parasite % of control in experiment [1] is 33.6% (inactive). Further, in experiment [2], the percent of negative control (+Dex) is 86% (inactive). Further, the z-score in experiment [2] was -0.095; in experiment [3], -1.23 (inactive); in experiment [4], 0.821 (inactive); in experiment [7] (setting [8]) it was -0.379 (inactive); in experiment [7] (setting [9]), 0.474. Moreover, the EGFP object count in experiment [5] amounted to 1.5. Besides, in experiment [5], the EGFP/DsRed ratio was 0.0121 (inactive). In experiment [6], the fraction signal was 0.002 (inactive).
For `CCN1CCC(CC(=O)NC2NNC3NNC(c4cccc(F)c4F)CC32)CC1` (centres undefined), the liver cell % of control in experiment [1] was 80.9%. For the same compound, the parasite % of control in experiment [1] is 32.2% (inactive). The percent of negative control (+Dex) in experiment [2] is 118% (inactive). Besides, the z-score is -0.095 in experiment [2]; -0.285 (inactive) in experiment [3]; 0.818 (inactive) in experiment [4]; -0.762 (inactive) in experiment [7] (setting [8]); -0.436 in experiment [7] (setting [9]). In addition, in experiment [5], the EGFP object count came out at 25.5. Besides, the EGFP/DsRed ratio in experiment [5] was 0.256 (inactive). Moreover, the fraction signal in experiment [6] is -0.004 (inactive).
For the compound `CCS(=O)(=O)c1ccc(OC)c(Nc2nccc(N(C)c3ccc4c(C)[nH]nc4c3)n2)c1`, the liver cell % of control in experiment [1] worked out at 95.1%. The parasite % of control in experiment [1] is 145% (inactive). Moreover, the percent of negative control (+Dex) in experiment [2] was 92% (inactive). Moreover, the z-score in experiment [2] was -0.36; in experiment [3], -0.175 (inactive); in experiment [4], 2.99 (inactive); in experiment [7] (setting [8]), 1.33 (inactive); in experiment [7] (setting [9]) it was 0.00494. Also, the EGFP object count in experiment [5] worked out at 2.5. Besides, the EGFP/DsRed ratio in experiment [5] was 0.0751 (inactive). Also, in experiment [6], the fraction signal was -0.01 (inactive).
`OCc1ccc(-c2nc(-c3ccc4c(c3)OCO4)c(-c3ccccn3)[nH]2)cc1` returned a liver cell % of control in experiment [1] of 108%. Further, the parasite % of control in experiment [1] is 115% (inactive). Besides, in experiment [2], the percent of negative control (+Dex) is 106% (inactive). Also, the z-score in experiment [2] is -0.455; in experiment [3] it was -0.12 (inactive); in experiment [4], 1.4 (inactive); in experiment [7] (setting [8]), -0.819 (inactive); in experiment [7] (setting [9]), -0.0179. In addition, the EGFP object count in experiment [5] was 3.5. In addition, in experiment [5], the EGFP/DsRed ratio is 0.0782 (inactive). Also, the fraction signal in experiment [6] was 0.0015 (inactive).
For `Nc1nccc(-c2c(-c3ccc(F)cc3)ncn2C2CCC(O)CC2)n1` (centres undefined), the liver cell % of control in experiment [1] is 93%. In addition, in experiment [1], the parasite % of control is 24.7% (inactive). In experiment [2], the percent of negative control (+Dex) was 110% (inactive). In addition, the z-score in experiment [2] was 1.26; in experiment [3], 0.765 (inactive); in experiment [4], 2.25 (inactive); in experiment [7] (setting [8]) it was -1.17 (inactive); in experiment [7] (setting [9]), -0.368. Also, the EGFP object count in experiment [5] was found to be 2. For the same compound, in experiment [5], the EGFP/DsRed ratio was 0.124 (inactive). In addition, the fraction signal in experiment [6] was -0.0025 (inactive).
Take `c1cnn2ncc(-c3ccnc(Nc4ccc5c(c4)OCCO5)n3)c2c1`: in experiment [1], the liver cell % of control worked out at 141%. Further, the parasite % of control in experiment [1] was 14% (inactive). Further, in experiment [2], the percent of negative control (+Dex) was 5% (active). For the same compound, the z-score in experiment [2] was -9.09; in experiment [3] it was 0.965 (inactive); in experiment [4] it was -1.27 (inactive); in experiment [7] (setting [8]), 0.529 (inactive); in experiment [7] (setting [9]) it was 0.76. Further, the EGFP object count in experiment [5] worked out at 2.5. Also, the EGFP/DsRed ratio in experiment [5] is 0.105 (inactive). The fraction signal in experiment [6] was -0.0005 (inactive).
In experiment [1], `Cc1ccc(O)cc1Nc1ccnc2ccc(S(C)(=O)=O)cc12` yielded a liver cell % of control of 79.8%. Also, in experiment [1], the parasite % of control is 60.9% (inactive). Besides, the percent of negative control (+Dex) in experiment [2] was 60.5% (inactive). In addition, the z-score in experiment [2] was -3.46; in experiment [3], 0.285 (inactive); in experiment [4] it was 0.671 (inactive); in experiment [7] (setting [8]), -0.116; in experiment [7] (setting [9]), 3.87. In experiment [5], the EGFP object count is 3. For the same compound, in experiment [5], the EGFP/DsRed ratio is 0.0595 (inactive). In addition, the fraction signal in experiment [6] is -0.007 (inactive).
As for `COc1cc2ncn(-c3cc(OCc4ccccc4C(F)(F)F)c(C(C)=O)s3)c2cc1OC`, in experiment [1], the liver cell % of control is 97.8%. In experiment [1], the parasite % of control is 91.8% (inactive). For the same compound, in experiment [2], the percent of negative control (+Dex) was 82.5% (inactive). The z-score in experiment [2] was -0.63; in experiment [3] it was -0.4 (inactive); in experiment [4], -0.463 (inactive); in experiment [7] (setting [8]), -0.657 (inactive); in experiment [7] (setting [9]), 0.0101. Further, the EGFP object count in experiment [5] is 5. The EGFP/DsRed ratio in experiment [5] is 0.118 (inactive). The fraction signal in experiment [6] is 0.002 (inactive).
With `CCc1cccc(CC)c1/C=C/c1cncc(C(=O)NC)c1`, the liver cell % of control in experiment [1] was 170%. The parasite % of control in experiment [1] was 99.3% (inactive). The percent of negative control (+Dex) in experiment [2] was 81% (inactive). Besides, the z-score was -0.295 in experiment [2]; -0.265 (inactive) in experiment [3]; 0.127 (inactive) in experiment [4]; 1.32 (inactive) in experiment [7] (setting [8]); -0.269 in experiment [7] (setting [9]). For the same compound, in experiment [5], the EGFP object count is 4.5. In experiment [5], the EGFP/DsRed ratio is 0.156 (inactive). For the same compound, the fraction signal in experiment [6] was -0.0125 (inactive).
`COc1ccccc1Nc1ncc(-c2ccccc2)o1` registered a liver cell % of control in experiment [1] of 121%. In addition, in experiment [1], the parasite % of control was 132% (inactive). In experiment [2], the percent of negative control (+Dex) is 243% (active). In addition, the z-score is 9.37 in experiment [2]; -1.29 (inactive) in experiment [3]; 5.36 (inactive) in experiment [4]; 0.853 (inactive) in experiment [7] (setting [8]); -0.618 in experiment [7] (setting [9]). Moreover, in experiment [5], the EGFP object count came out at 8.5. Further, the EGFP/DsRed ratio in experiment [5] is 0.173 (inactive). Moreover, the fraction signal in experiment [6] was 0.001 (inactive).
`Cc1ccc(NC(=O)CC2CC2)cc1-c1ccc(C(=O)NCC2CC2)cc1` returned a liver cell % of control in experiment [1] of 75.5%. In addition, in experiment [1], the parasite % of control is 149% (inactive). Besides, in experiment [2], the percent of negative control (+Dex) is 98.5% (inactive). Also, the z-score was 0.735 in experiment [2]; -1.18 (inactive) in experiment [3]; 0.093 (inactive) in experiment [4]; -0.893 (inactive) in experiment [7] (setting [8]); -0.555 in experiment [7] (setting [9]). In addition, the EGFP object count in experiment [5] came out at 6. The EGFP/DsRed ratio in experiment [5] was 0.154 (inactive). For the same compound, the fraction signal in experiment [6] is -0.006 (inactive).
In experiment [1], `Nc1nccc(-c2c(-c3ccc(F)cc3)ncn2CCCN2CCOCC2)n1` had a liver cell % of control of 120%. Besides, the parasite % of control in experiment [1] was 130% (inactive). Besides, in experiment [2], the percent of negative control (+Dex) was 116% (inactive). In addition, the z-score in experiment [2] was 2.06; in experiment [3], -0.635 (inactive); in experiment [4], 1.67 (inactive); in experiment [7] (setting [8]), -0.929 (inactive); in experiment [7] (setting [9]), -0.324. The EGFP object count in experiment [5] was 3.5. For the same compound, in experiment [5], the EGFP/DsRed ratio is 0.019 (inactive). Also, in experiment [6], the fraction signal is -0.0025 (inactive).
For `O=C1Nc2ccc(-c3cccnc3)cc2/C1=C\c1cc(Br)c(O)c(Br)c1`, the liver cell % of control in experiment [1] was 174%. Moreover, in experiment [1], the parasite % of control is 13.3% (inactive). In addition, the percent of negative control (+Dex) in experiment [2] is 102% (inactive). For the same compound, the z-score in experiment [2] was -0.125; in experiment [3], 0.98 (inactive); in experiment [4], 0.575 (inactive); in experiment [7] (setting [8]), -0.192 (inactive); in experiment [7] (setting [9]), -0.185. Moreover, the EGFP object count in experiment [5] turned out to be 1.5. The EGFP/DsRed ratio in experiment [5] was 0.0182 (inactive). Besides, the fraction signal in experiment [6] is -0.0065 (inactive).
As for `CCS(=O)(=O)c1ccc(OC)c(Nc2ncc(-c3cccc(OC)c3)o2)c1`, the liver cell % of control in experiment [1] amounted to 161%. Moreover, the parasite % of control in experiment [1] was 16.6% (inactive). Besides, the percent of negative control (+Dex) in experiment [2] is 78.5% (inactive). For the same compound, the z-score in experiment [2] is -0.275; in experiment [3], 0.285 (inactive); in experiment [4] it was -0.544 (inactive); in experiment [7] (setting [8]), 1.48 (inactive); in experiment [7] (setting [9]), -0.42. In experiment [5], the EGFP object count came out at 4.5. The EGFP/DsRed ratio in experiment [5] is 0.129 (inactive). Further, in experiment [6], the fraction signal was 0.002 (inactive).
